Test results: the supplement of paper PMC4466140

Legend:
Test in all cases: SPOT peptide array binding signal intensity (averaged, normalized) (arbitrary units (background-subtracted, floor 0; scale differs between SH3 domains)); higher = stronger binding of the SH3 domain to the peptide
AgAbp1 = target: AgAbp1
Summary of the method: (§1)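 Cellulose membranes carried synthetic 15-mer peptides with cysteines swapped for serines. These were incubated overnight at 4°C with 10 μg/ml of GST-fused SH3 domains from four yeast species in TBS-based blocking buffer. Binding signal, detected with anti-GST antibody and quantified in Genespotter, is the normalized, background-subtracted spot intensity averaged over replicates, in arbitrary units specific to each domain.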

AgBbc1 = target: AgBbc1
Summary of the method: as §1

AgBem1-D1 = target: AgBem1-D1
Summary of the method: as §1

AgBzz1-D1 = target: AgBzz1-D1
Summary of the method: as §1

AgBzz1-D2 = target: AgBzz1-D2
Summary of the method: as §1

AgCyk3 = target: AgCyk3
Summary of the method: as §1

AgFus1 = target: AgFus1
Summary of the method: as §1

AgHof1 = target: AgHof1
Summary of the method: as §1

AgHse1 = target: AgHse1
Summary of the method: as §1

AgLsb1 = target: AgLsb1
Summary of the method: as §1

AgLsb4 = target: AgLsb4
Summary of the method: as §1

AgMyo5 = target: AgMyo5
Summary of the method: as §1

AgNbp2 = target: AgNbp2
Summary of the method: as §1

AgRvs167 = target: AgRvs167
Summary of the method: as §1

AgSho1 = target: AgSho1
Summary of the method: as §1

AgSla1-D1-D2 = target: AgSla1-D1-D2
Summary of the method: as §1

AgSla1-D3 = target: AgSla1-D3
Summary of the method: as §1

CaAbp1-D1 = target: CaAbp1-D1
Summary of the method: as §1

CaAbp1-D2 = target: CaAbp1-D2
Summary of the method: as §1

CaBbc1 = target: CaBbc1
Summary of the method: as §1

CaBem1-D1 = target: CaBem1-D1
Summary of the method: as §1

CaBzz1-D1 = target: CaBzz1-D1
Summary of the method: as §1

CaBzz1-D2 = target: CaBzz1-D2
Summary of the method: as §1

CaCyk3 = target: CaCyk3
Summary of the method: as §1

CaFus1 = target: CaFus1
Summary of the method: as §1

CaHof1 = target: CaHof1
Summary of the method: as §1

CaHse1 = target: CaHse1
Summary of the method: as §1

CaLsb1 = target: CaLsb1
Summary of the method: as §1

CaLsb4 = target: CaLsb4
Summary of the method: as §1

CaMyo5 = target: CaMyo5
Summary of the method: as §1

CaNbp2 = target: CaNbp2
Summary of the method: as §1

CaRvs167 = target: CaRvs167
Summary of the method: as §1

CaRvs167-3 = target: CaRvs167-3
Summary of the method: as §1

CaSho1 = target: CaSho1
Summary of the method: as §1

CaSla1-D1-D2 = target: CaSla1-D1-D2
Summary of the method: as §1

CaSla1-D3 = target: CaSla1-D3
Summary of the method: as §1

ScAbp1 = target: ScAbp1
Summary of the method: as §1

ScBbc1 = target: ScBbc1
Summary of the method: as §1

ScBem1-D1 = target: ScBem1-D1
Summary of the method: as §1

ScBzz1-D1 = target: ScBzz1-D1
Summary of the method: as §1

ScBzz1-D2 = target: ScBzz1-D2
Summary of the method: as §1

ScCyk3 = target: ScCyk3
Summary of the method: as §1

ScFus1 = target: ScFus1
Summary of the method: as §1

ScHof1 = target: ScHof1
Summary of the method: as §1

ScHse1 = target: ScHse1
Summary of the method: as §1

ScLsb1 = target: ScLsb1
Summary of the method: as §1

ScLsb2 = target: ScLsb2
Summary of the method: as §1

ScLsb3 = target: ScLsb3
Summary of the method: as §1

ScLsb4 = target: ScLsb4
Summary of the method: as §1

ScMyo3 = target: ScMyo3
Summary of the method: as §1

ScMyo5 = target: ScMyo5
Summary of the method: as §1

ScNbp2 = target: ScNbp2
Summary of the method: as §1

ScPex13 = target: ScPex13
Summary of the method: as §1

ScRvs167 = target: ScRvs167
Summary of the method: as §1

ScSho1 = target: ScSho1
Summary of the method: as §1

ScSla1-D1-D2 = target: ScSla1-D1-D2
Summary of the method: as §1

ScSla1-D3 = target: ScSla1-D3
Summary of the method: as §1

SpAbp1-D1 = target: SpAbp1-D1
Summary of the method: as §1

SpBbc1 = target: SpBbc1
Summary of the method: as §1

SpBzz1-D1 = target: SpBzz1-D1
Summary of the method: as §1

SpBzz1-D2 = target: SpBzz1-D2
Summary of the method: as §1

SpCyk3 = target: SpCyk3
Summary of the method: as §1

SpHof1 = target: SpHof1
Summary of the method: as §1

SpHof1-2 = target: SpHof1-2
Summary of the method: as §1

SpHof1-3 = target: SpHof1-3
Summary of the method: as §1

SpHse1 = target: SpHse1
Summary of the method: as §1

SpLsb1 = target: SpLsb1
Summary of the method: as §1

SpLsb4 = target: SpLsb4
Summary of the method: as §1

SpMyo1 = target: SpMyo1
Summary of the method: as §1

SpNbp2 = target: SpNbp2
Summary of the method: as §1

SpPex13 = target: SpPex13
Summary of the method: as §1

SpRvs167 = target: SpRvs167
Summary of the method: as §1

SpSla1-D1-D2 = target: SpSla1-D1-D2
Summary of the method: as §1

SpSla1-D3 = target: SpSla1-D3
Summary of the method: as §1

For RRASLFPRDPKRLRP, the “SPOT peptide array binding signal intensity” value (AgAbp1) was 89.5, the “SPOT peptide array binding signal intensity” value (AgBbc1) was 87.5 and the “SPOT peptide array binding signal intensity” value (AgBem1-D1) was 169. The “SPOT peptide array binding signal intensity” value (AgBzz1-D1) was 87, the “SPOT peptide array binding signal intensity” value (AgBzz1-D2) was 49 and the “SPOT peptide array binding signal intensity” value (AgCyk3) was 3. The “SPOT peptide array binding signal intensity” value (AgFus1) was 223, the “SPOT peptide array binding signal intensity” value (AgHof1) was 22.2 and the “SPOT peptide array binding signal intensity” value (AgHse1) was 1070. For the same binder, the “SPOT peptide array binding signal intensity” value (AgLsb1) was 1, the “SPOT peptide array binding signal intensity” value (AgLsb4) was 112 and the “SPOT peptide array binding signal intensity” value (AgMyo5) was 2.5. For the same binder, the “SPOT peptide array binding signal intensity” value (AgNbp2) was 107, the “SPOT peptide array binding signal intensity” value (AgRvs167) was 0.5 and the “SPOT peptide array binding signal intensity” value (AgSho1) was 67.5. The “SPOT peptide array binding signal intensity” value (AgSla1-D1-D2) was 116, the “SPOT peptide array binding signal intensity” value (AgSla1-D3) was 7.5 and the “SPOT peptide array binding signal intensity” value (CaAbp1-D1) was 520. The “SPOT peptide array binding signal intensity” value (CaAbp1-D2) was 362, the “SPOT peptide array binding signal intensity” value (CaBbc1) was 304 and the “SPOT peptide array binding signal intensity” value (CaBem1-D1) was 83. For the same binder, the “SPOT peptide array binding signal intensity” value (CaBzz1-D1) was 131, the “SPOT peptide array binding signal intensity” value (CaBzz1-D2) was 128 and the “SPOT peptide array binding signal intensity” value (CaCyk3) was 39. The “SPOT peptide array binding signal intensity” value (CaFus1) was 724, the “SPOT peptide array binding signal intensity” value (CaHof1) was 1.5 and the “SPOT peptide array binding signal intensity” value (CaHse1) was 13.2. For the same binder, the “SPOT peptide array binding signal intensity” value (CaLsb1) was 0.25, the “SPOT peptide array binding signal intensity” value (CaLsb4) was 58.5 and the “SPOT peptide array binding signal intensity” value (CaMyo5) was 4.5. For the same binder, the “SPOT peptide array binding signal intensity” value (CaNbp2) was 464, the “SPOT peptide array binding signal intensity” value (CaRvs167) was 8.67 and the “SPOT peptide array binding signal intensity” value (CaRvs167-3) was 80.2. For the same binder, the “SPOT peptide array binding signal intensity” value (CaSho1) was 430, the “SPOT peptide array binding signal intensity” value (CaSla1-D1-D2) was 87.5 and the “SPOT peptide array binding signal intensity” value (CaSla1-D3) was at most 0. For the same binder, the “SPOT peptide array binding signal intensity” value (ScAbp1) was 284, the “SPOT peptide array binding signal intensity” value (ScBbc1) was 18.2 and the “SPOT peptide array binding signal intensity” value (ScBem1-D1) was 173. For the same binder, the “SPOT peptide array binding signal intensity” value (ScBzz1-D1) was 30.5, the “SPOT peptide array binding signal intensity” value (ScBzz1-D2) was 104 and the “SPOT peptide array binding signal intensity” value (ScCyk3) was 108. The “SPOT peptide array binding signal intensity” value (ScFus1) was 282, the “SPOT peptide array binding signal intensity” value (ScHof1) was 4 and the “SPOT peptide array binding signal intensity” value (ScHse1) was 1890. For the same binder, the “SPOT peptide array binding signal intensity” value (ScLsb1) was 14.5, the “SPOT peptide array binding signal intensity” value (ScLsb2) was 1 and the “SPOT peptide array binding signal intensity” value (ScLsb3) was 248. The “SPOT peptide array binding signal intensity” value (ScLsb4) was 4.5, the “SPOT peptide array binding signal intensity” value (ScMyo3) was 0.5 and the “SPOT peptide array binding signal intensity” value (ScMyo5) was 2. The “SPOT peptide array binding signal intensity” value (ScNbp2) was 308, the “SPOT peptide array binding signal intensity” value (ScPex13) was at most 0 and the “SPOT peptide array binding signal intensity” value (ScRvs167) was 16.3. The “SPOT peptide array binding signal intensity” value (ScSho1) was 992, the “SPOT peptide array binding signal intensity” value (ScSla1-D1-D2) was 1000 and the “SPOT peptide array binding signal intensity” value (ScSla1-D3) was 20. The “SPOT peptide array binding signal intensity” value (SpAbp1-D1) was 152, the “SPOT peptide array binding signal intensity” value (SpBbc1) was 7 and the “SPOT peptide array binding signal intensity” value (SpBzz1-D1) was 609. The “SPOT peptide array binding signal intensity” value (SpBzz1-D2) was at most 0, the “SPOT peptide array binding signal intensity” value (SpCyk3) was 1 and the “SPOT peptide array binding signal intensity” value (SpHof1) was 184. The “SPOT peptide array binding signal intensity” value (SpHof1-2) was 44.5, the “SPOT peptide array binding signal intensity” value (SpHof1-3) was 352 and the “SPOT peptide array binding signal intensity” value (SpHse1) was 420. For the same binder, the “SPOT peptide array binding signal intensity” value (SpLsb1) was 4.25, the “SPOT peptide array binding signal intensity” value (SpLsb4) was 98 and the “SPOT peptide array binding signal intensity” value (SpMyo1) was 2. The “SPOT peptide array binding signal intensity” value (SpNbp2) was 348, the “SPOT peptide array binding signal intensity” value (SpPex13) was 17 and the “SPOT peptide array binding signal intensity” value (SpRvs167) was 11.3. For the same binder, the “SPOT peptide array binding signal intensity” value (SpSla1-D1-D2) was at most 0 and the “SPOT peptide array binding signal intensity” value (SpSla1-D3) was 19.

With TPRLSLPRLPNKHHW the “SPOT peptide array binding signal intensity” value (AgAbp1) was 88, the “SPOT peptide array binding signal intensity” value (AgBbc1) was 1.5 and the “SPOT peptide array binding signal intensity” value (AgBem1-D1) was at most 0. The “SPOT peptide array binding signal intensity” value (AgBzz1-D1) was 12.5, the “SPOT peptide array binding signal intensity” value (AgBzz1-D2) was 23.5 and the “SPOT peptide array binding signal intensity” value (AgCyk3) was at most 0. The “SPOT peptide array binding signal intensity” value (AgFus1) was 15.5, the “SPOT peptide array binding signal intensity” value (AgHof1) was 685 and the “SPOT peptide array binding signal intensity” value (AgHse1) was 271. For the same binder, the “SPOT peptide array binding signal intensity” value (AgLsb1) was 1, the “SPOT peptide array binding signal intensity” value (AgLsb4) was 33.5 and the “SPOT peptide array binding signal intensity” value (AgMyo5) was at most 0. The “SPOT peptide array binding signal intensity” value (AgNbp2) was 26, the “SPOT peptide array binding signal intensity” value (AgRvs167) was 2.67 and the “SPOT peptide array binding signal intensity” value (AgSho1) was 274. For the same binder, the “SPOT peptide array binding signal intensity” value (AgSla1-D1-D2) was 7, the “SPOT peptide array binding signal intensity” value (AgSla1-D3) was at most 0 and the “SPOT peptide array binding signal intensity” value (CaAbp1-D1) was 314. The “SPOT peptide array binding signal intensity” value (CaAbp1-D2) was 675, the “SPOT peptide array binding signal intensity” value (CaBbc1) was 30.2 and the “SPOT peptide array binding signal intensity” value (CaBem1-D1) was at most 0. For the same binder, the “SPOT peptide array binding signal intensity” value (CaBzz1-D1) was at most 0, the “SPOT peptide array binding signal intensity” value (CaBzz1-D2) was 34.5 and the “SPOT peptide array binding signal intensity” value (CaCyk3) was at most 0. For the same binder, the “SPOT peptide array binding signal intensity” value (CaFus1) was 50.5, the “SPOT peptide array binding signal intensity” value (CaHof1) was 1 and the “SPOT peptide array binding signal intensity” value (CaHse1) was 73. The “SPOT peptide array binding signal intensity” value (CaLsb1) was at most 0, the “SPOT peptide array binding signal intensity” value (CaLsb4) was 70 and the “SPOT peptide array binding signal intensity” value (CaMyo5) was at most 0.
